Bioassay records from PubChem BioAssay.
CHT allo act = allosterically activates the human high affinity choline transporter. CHT-expressing cells, membrane potential dye, choline EC20; stronger effect = higher value; LV-AA mutant CHT in HEK293 cells. Q9GZV3. 310,000 tested, 0.49% active. AID 488977. B-score at 10 µM;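 active means initial fluorescence not abnormally high and integrated response B-score, plate-corrected, over 3 SD above library mean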
ALR inh = inhibitors of human sulfhydryl oxidase ALR; P55789; purified ALR, DTT oxidation, H2O2 HRP-luminol luminescence; inhibition, % (concentration not given with the values); 290,000 tested, 3.8% active;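 active means mean replicate inhibition above about 79%, with every replicate also reaching it, limit read from the data; inconclusive means only one of the two criteria met; inactive means mean below limit and not every replicate reaching it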
Target sequence (P55789 whole entry, looked up): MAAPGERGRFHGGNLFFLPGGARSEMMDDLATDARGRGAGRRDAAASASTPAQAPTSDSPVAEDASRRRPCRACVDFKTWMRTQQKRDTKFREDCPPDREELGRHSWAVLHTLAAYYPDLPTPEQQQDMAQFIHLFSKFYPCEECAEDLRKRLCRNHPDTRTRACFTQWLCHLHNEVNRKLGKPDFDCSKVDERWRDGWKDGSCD
AI-2 QS mod = modulators of Vibrio harveyi AI-2 quorum sensing system. activity change, % at 7.5 µM. 300,000 tested, 0.4% active. Vibrio harveyi JMH597 AI-2 luminescence/OD600 ratio, 9 h; stronger effect = lower value; strain lacks LuxN and CqsS sensors; 0 = neutral-control median. AID 2094; in the data active means activity change below about -75%, passing the limit was not always enough; inconclusive means no clear call, values can overlap the other calls;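 further: luminescence divided by OD600 gain over 9 h not by final OD600 alone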
PREPL inh = inhibitors of human prolyl oligopeptidase-like enzyme PREPL | Q4J6C6 | recombinant PREPL, fluorescence polarization activity-based probe | inhibition, % at 5.96 µM | 320,000 tested, 0.68% active | AID 2751; in the data active means inhibition above about 43%;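 further: 0% = enzyme with DMSO and 100% = wells lacking enzyme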
CHT inh = inhibits the human high affinity choline transporter; CHT-expressing cells, membrane potential dye, choline response; stronger effect = lower value; B-score at 10 µM; 310,000 tested, 0.86% active; AID 488975;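 active means B-score over 3 SD under the library average, and starting fluorescence ratio not unusually high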;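 further: choline stimulus applied at its EC90 after an EC20 pre-addition; B-score computed on integrated fluorescence ratio after choline addition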
JMH597 growth rt = retest: inhibitors of Vibrio harveyi JMH597 growth; 750 tested, 1% active; growth inhibition, % at 7.5 µM; OD600 absorbance, 9 h; lacks LuxN and CqsS sensors; shares compounds with AI-2 QS mod;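 active means every replicate shows growth inhibition above 50%; inconclusive means at least half, but not all, replicates pass that cutoff; inactive means fewer than half of replicates pass it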
BB721 const-QS lum = retest counter-screen: BB721 constitutive quorum sensing luminescence decrease | shares compounds with AI-2 QS mod | Vibrio harveyi BB721 luminescence, 9 h | inhibition, % at 7.5 µM | 750 tested, 95% active;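 active means inhibition above about 80% in every replicate, not just on average, limit read from the data; inconclusive means at least half of replicates past the limit, but not all; inactive means fewer than half of replicates past the limit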
BB721 growth rt = retest: inhibitors of Vibrio harveyi BB721 growth | shares compounds with AI-2 QS mod | AID 2728 | 750 tested, 3% active | growth inhibition, % at 7.5 µM | OD600 absorbance, 9 h;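 active means every replicate shows growth inhibition above 50%; inconclusive means at least half but not all replicates above 50% inhibition; inactive means under half of replicates above 50% inhibition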
AI-2 QS JMH597 = Vibrio harveyi AI-2 signaling luminescence modulation – JMH597 strain, confirmation. shares compounds with AI-2 QS mod. Vibrio harveyi JMH597 AI-2 quorum sensing luminescence, 9 h; luxN and CqsS knockout, AI-2 only. inhibition, % at 7.5 µM. 750 tested, 97% active. AID 2736;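 active means every replicate shows more than 75% inhibition of signal versus neutral control wells; inconclusive means half to three quarters of replicates exceed 75% inhibition; inactive means fewer than half of replicates exceed 75% inhibition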
The depositor's hits bear a star; i = inactive; ? = inconclusive; / = no result given. Rows were chosen to be rich in hits. Some 5% of all compounds tested hit in one or more screens of this group.

SMILES	CHT allo act	ALR inh	AI-2 QS mod	PREPL inh	CHT inh	JMH597 growth rt	BB721 const-QS lum	BB721 growth rt	AI-2 QS JMH597
Nc1nc(-c2ccc(Oc3ccccc3)cc2)cs1	i	99.2*	-95.4*	8.5	i	-31.7	96.5*	-93.8	98.3*
CC(=O)Oc1ccc(N(C(C)=O)S(=O)(=O)c2cccs2)cc1	i	8.3	12.6	13.8	i	/	/	/	/
CCc1nnc(NC(=O)CSc2nnc(-c3ccccc3OC)n2-c2ccc(C)cc2)s1	i	-4.1	18.9	3.0	i	/	/	/	/
CCOC(=O)C1CCCN(CCC(=O)Nc2ccc(C)cc2)C1 (centres undefined)	i	-2.3	18.9	11.4	i	/	/	/	/
CSc1ccc(C2N=C(c3ccccc3)NO2)cc1 (centres undefined)	i	1.9	-85.2*	2.2	i	31.4	95.4*	13.5	96.3*
C(=N\Nc1ncnc2sc3c(c12)CCC3)/c1ccncc1	i	20.3	32.4	26.9	i	/	/	/	/
Cc1ccc(CNC(=O)/C=C/c2ccc(Br)o2)cc1	i	3.0	-93.9*	2.2	i	23.0	98.7*	?	98.9*
CN1CCN(S(=O)(=O)c2ccc(Oc3ccc(Br)cc3F)nc2)CC1	i	0.7	-83.9*	-1.9	i	6.0	81.6*	-29.5	98.7*
Cc1c(-c2cccc(Cl)c2)nc2ccccc2c1C(=O)OC/C(O)=C(\C#N)c1nc2ccccc2[nH]1	i	/	28.7	41.7	i	/	/	/	/
O=C(CSc1ncnc2ccccc12)N1CCCC1	i	31.0	43.2	12.1	i	/	/	/	/
CC(Oc1ccccc1)C(=O)Nc1ccc(S(=O)(=O)NCC2CCCO2)cc1 (centres undefined)	i	-1.2	?	2.2	i	29.0	97.2*	-18.0	99.6*
Cc1ccc(O)c(/C=N/NC(=O)Cc2ccc(Cl)cc2)c1	i	-1.3	-93.3*	-6.4	i	31.0	98.6*	32.8	98.9*
O=C(Nc1cccc(F)c1)C1CCCN(S(=O)(=O)c2cccc3cccnc23)C1 (centres undefined)	i	-0.6	-0.4	-20.1	i	/	/	/	/
O=C(/C=C/c1ccccc1Cl)Nn1cnc2ccccc2c1=O	i	-12.4	-78.0*	-14.8	i	19.1	96.1*	0.4	97.7*
O=S(=O)(Cc1nnnn1-c1ccccc1)c1ccc(F)cc1	i	-14.5	7.6	0.8	i	/	/	/	/
O=C(CN1C(=O)c2ccccc2C1=O)Nc1ccc(S(=O)(=O)NCC2CCCO2)cc1 (centres undefined)	i	-12.3	-91.1*	4.1	i	-8.9	96.1*	-31.9	97.4*
Oc1ccccc1N=N/C(=N/Nc1ccccc1O)c1ccccc1	i	-2.2	-0.9	1.1	i	/	/	/	/
Cc1ccc(COC(=O)c2ccc3ccccc3n2)cc1	i	3.5	-90.7*	0.6	i	8.6	98.1*	-12.0	98.9*
O=C(Cc1ccccc1)NN1C(=O)/C(=C/c2ccc(C(=O)O)cc2)SC1=S	i	/	34.9	0.5	i	/	/	/	/
Fc1ccc(CSc2nnc(-c3cccnc3)o2)cc1	i	/	-93.2*	11.0	i	19.2	98.2*	4.6	98.5*
Clc1ccc(CSc2nnc(-c3cccnc3)o2)cc1	i	-4.1	-92.9*	0.4	i	27.3	98.0*	22.4	98.6*
Cc1cc(C(F)(F)F)nc(SCC(=O)NC2CCCCC2)n1	i	-13.8	19.9	-13.6	i	/	/	/	/
Cc1c(Cl)cccc1NC(=O)Nc1c(C)n(C)n(-c2ccccc2)c1=O	i	-3.5	42.9	2.8	i	/	/	/	/
O=C(NCc1ccc2c(c1)OCO2)Nc1cccc(Cl)c1	i	/	-91.5*	4.8	i	20.3	98.9*	32.8	98.6*
Cc1cc(=O)[nH]c(SCC(=O)Nc2ccc(S(=O)(=O)N3CCOCC3)cc2)n1	i	/	10.3	-1.8	i	/	/	/	/
SMILES	CHT allo act	ALR inh	AI-2 QS mod	PREPL inh	CHT inh	JMH597 growth rt	BB721 const-QS lum	BB721 growth rt	AI-2 QS JMH597
O=C(NCc1ccccc1)c1nc2ccccc2s1	i	/	?	-2.6	i	-3.0	91.5*	-38.5	93.9*
O=C(CNC(=O)c1cccs1)OCc1ccc(Br)cc1	i	0.5	?	2.6	i	30.2	91.0*	-2.4	92.5*
Cc1ccc(N=Cc2ccc(N(C)C)cc2)cc1	i	-18.4	15.8	-8.9	i	/	/	/	/
CN(N)c1nc(C(F)(F)F)nc2ccccc12	i	-8.1	6.0	10.5	i	/	/	/	/
Cc1ccccc1OCCNC(=O)c1ccc2ccccc2n1	i	-0.5	-78.5*	-56.0	i	23.7	91.1*	6.8	93.8*
Cc1ccccc1CSc1nnc(-c2ccccn2)n1C	i	-2.0	17.6	-5.0	i	/	/	/	/
COc1ccc(CN=Cc2c(O)[nH]c3ccccc23)cc1	i	99.3*	-90.2*	19.1	i	22.3	96.2*	3.2	97.4*
CCOC(=O)c1c(CSc2ccc(C)cc2)n(C)c2cc(Br)c(O)c(CN(C)C)c12	i	?	22.0	19.0	i	/	/	/	/
COc1ccccc1CCC(=O)N1CCC(n2nccc2NC(=O)C2CCOC2)CC1 (centres undefined)	i	-7.9	4.0	9.5	i	/	/	/	/
C[C@H](CO)N1C[C@H](C)[C@@H](CN(C)S(=O)(=O)c2ccccc2)Oc2ccc(NS(=O)(=O)c3cn(C)cn3)cc2C1=O	/	/	/	1.0	/	/	/	/	/
c1ccc(-c2nnc(SCCC3OCCCO3)o2)cc1	i	-16.8	-10.6	-0.5	i	/	/	/	/
N=C1c2ccccc2CN1NC(=O)COc1ccc(Cl)cc1	i	-2.1	32.7	0.5	i	/	/	/	/
O=C(NC(=S)N1CCN(c2c(Cl)cccc2[N+](=O)[O-])CC1)c1cccs1	i	/	2.9	5.4	i	/	/	/	/
Nc1nc(NCc2ccccc2)nc(-c2ccccc2)n1	i	-3.5	-81.8*	1.7	i	-24.7	87.0*	-37.4	92.0*
CCCCNC(=O)c1ccc2c(SCC(=O)O)c3c(nc2c1)CCCC3	i	/	20.1	-2.1	i	/	/	/	/
CC1(c2ccc(OC(F)F)cc2)NC(=O)N(CC(=O)Nc2cccc(F)c2)C1=O (centres undefined)	i	-6.8	-93.0*	4.1	i	18.6	95.1*	24.1	96.9*
COc1ccc(CC(=O)Nc2ccc(S(=O)(=O)NCC3CCCO3)cc2)cc1 (centres undefined)	i	/	-92.7*	1.8	i	30.7	99.4*	-33.6	99.8*
COc1cc(NC(=O)Cn2nnc(-c3ccccc3N)n2)cc(OC)c1	i	8.2	-89.4*	12.0	i	19.8	97.6*	18.5	98.2*
CN(Cc1nccs1)C(=O)c1cc(COc2cccc3cnccc23)on1	i	-45.3	-93.9*	4.8	i	27.1	97.4*	26.2	98.7*
O=C(CNC(=O)c1ccc(Cl)cc1)OCC(=O)N1CCCC1	i	-4.1	28.9	12.2	i	/	/	/	/
